The test system of experiment [1] is Jurkat. Briefly: mean cell size (FSC-A) relative to DMSO control (fraction of control); higher = larger cells. As to conditions: 48 h. In outline: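 Jurkat cells seeded at 600 cells/µl were incubated 1 h, then exposed for 48h to the Enzo Screen-Well FDA Approved Drug Library v2.0 at 25µM in 0.9% (v/v) final DMSO. Drugs that cut counts below 20% of controls were diluted 10-fold and retested, down to 25nM. Cell count and mean cell size (forward scatter area) were read on an Accuri C6 flow cytometer, relative to solvent-only controls. Plates held 6-12 controls; values are means of 3 biological replicates.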

Experiment [2] concerns Jurkat. Put plainly: cell count relative to DMSO control (fraction of control); higher = more cells (less growth inhibition). The following applies: 48 h.

Molecules are shown by their SMILES. Where a name gives a salt, the structure may show the parent alone. ± gives the standard deviation.

As to `N[C@@H](Cc1ccc(N(CCCl)CCCl)cc1)C(=O)O` [Melphalan] (concentration: 250 nM), the mean cell size with Jurkat [1] is 1.02 ± 0.022. This molecule returned a cell count in the experiment with Jurkat [2] of 0.46 ± 0.08.

As to `O=P1(NCCCl)OCCCN1CCCl` (stereo not given) [Ifosfamide] (concentration: 25 µM), the mean cell size with Jurkat [1] is 0.938 ± 0.026. This molecule displayed a cell count in the experiment with Jurkat [2] of 0.372 ± 0.12.

As for `CC(C)C[C@H]1C(=O)N2CCC[C@H]2[C@]2(O)O[C@](NC(=O)[C@@H]3C=C4c5cccc6[nH]c(Br)c(c56)C[C@H]4N(C)C3)(C(C)C)C(=O)N12` [Bromocriptine Mesylate] (concentration: 25 µM), the mean cell size in the experiment with Jurkat [1] amounted to 0.939 ± 0.031. Further, the cell count in the experiment on Jurkat [2] was determined as 0.288 ± 0.21.

`CN(C)C(=O)Oc1ccc[n+](C)c1` [Pyridostigmine Bromide] (concentration: 25 µM) yielded a mean cell size with Jurkat [1] of 0.986 ± 0.027. The cell count with Jurkat [2] amounted to 0.651 ± 0.11.

`NCC(CC(=O)O)c1ccc(Cl)cc1` (stereo not given) [Baclofen] (concentration: 25 µM): the mean cell size with Jurkat [1] came out at 0.985 ± 0.044. Further, the cell count with Jurkat [2] was 0.555 ± 0.08.

Molecule `CCN(C(C)=O)c1cccc(-c2ccnc3c(C#N)cnn23)c1` [Zaleplon] (concentration: 25 µM) gave a mean cell size in the experiment on Jurkat [1] of 1 ± 0.059. In addition, the cell count in the experiment with Jurkat [2] amounted to 0.664 ± 0.14.

Regarding `N.N.[Cl][Pt][Cl]` [Cisplatin (Cis-Diamineplatinum(Ii) Dichloride )] (concentration: 25 µM), the mean cell size in the experiment with Jurkat [1] came out at 1.043 ± 0.0024. The molecule also gave a cell count with Jurkat [2] of 0.895 ± 0.045.

For `Nc1ccncc1` [Dalfampridine (4-Aminopyridine)] (concentration: 25 µM), the mean cell size in the experiment with Jurkat [1] was 0.999 ± 0.044. The cell count with Jurkat [2] was 0.646 ± 0.16.

Turning to `O=c1[nH]c2ccccc2n1C1CCN(CCCC(c2ccc(F)cc2)c2ccc(F)cc2)CC1` [Pimozide] (concentration: 2.5 µM), the mean cell size with Jurkat [1] amounted to 1.08 ± 0.033. The cell count with Jurkat [2] was found to be 0.663 ± 0.14.

Regarding `Oc1ccc2c3c1O[C@H]1[C@@H](O)CC[C@@]4(O)[C@@H](C2)N(CC2CCC2)CC[C@]314` [Nalbuphine·HCl Dihydrate] (concentration: 25 µM), the mean cell size in the experiment on Jurkat [1] was determined as 0.955 ± 0.048. In the experiment with Jurkat [2], the cell count is 0.995 ± 0.17.

For `CN1C(=O)CC(=O)N(c2ccccc2)c2cc(Cl)ccc21` [Clobazam] (concentration: 25 µM), the mean cell size in the experiment with Jurkat [1] was 0.984 ± 0.032. For the same molecule, the cell count with Jurkat [2] worked out at 0.64 ± 0.12.

As for `C=C1C[C@@H]2[C@H](CC[C@]3(C)C(=O)CC[C@@H]23)[C@@]2(C)C=CC(=O)C=C12` [Exemestane] (concentration: 25 µM), the mean cell size with Jurkat [1] came out at 0.914 ± 0.029. For the same molecule, in the experiment with Jurkat [2], the cell count came to 0.422 ± 0.12.

In the experiment on Jurkat [1], `NC(=O)C[S+]([O-])C(c1ccccc1)c1ccccc1` (stereo not given) [Modafinil (Schedule Iv)] (concentration: 25 µM) gave a mean cell size of 0.968 ± 0.014. This molecule showed a cell count in the experiment on Jurkat [2] of 0.807 ± 0.05.

`COc1ccc2c(c1)[C@]13CCCC[C@@H]1[C@H](C2)N(C)CC3` [Dextromethorphan] (concentration: 25 µM) came in with a mean cell size in the experiment on Jurkat [1] of 0.936 ± 0.022. The molecule further returned a cell count in the experiment on Jurkat [2] of 0.841 ± 0.024.

Regarding `CN1[C@@H]2C[C@@H](OC(=O)[C@H](CO)c3ccccc3)C[C@H]1[C@@H]1O[C@@H]12` [Scopolamine·HBr] (concentration: 25 µM), the mean cell size in the experiment with Jurkat [1] turned out to be 1 ± 0.061. For the same molecule, the cell count with Jurkat [2] amounted to 0.608 ± 0.1.

Regarding `CC(O)(CS(=O)(=O)c1ccc(F)cc1)C(=O)Nc1ccc(C#N)c(C(F)(F)F)c1` (stereo not given) [Bicalutamide] (concentration: 25 µM), the mean cell size in the experiment with Jurkat [1] was found to be 0.973 ± 0.027. This molecule also displayed a cell count in the experiment on Jurkat [2] of 0.836 ± 0.064.

Molecule `CCOC(=O)c1cncn1[C@H](C)c1ccccc1` [Etomidate] (concentration: 25 µM) gave a mean cell size with Jurkat [1] of 1.04 ± 0.049. The molecule further showed a cell count in the experiment with Jurkat [2] of 0.854 ± 0.055.

The molecule `CC(NC(C)(C)C)C(=O)c1cccc(Cl)c1` (stereo not given) [Bupropion] (concentration: 25 µM) displayed a mean cell size in the experiment on Jurkat [1] of 0.935 ± 0.011. The molecule also showed a cell count in the experiment with Jurkat [2] of 0.696 ± 0.15.

In turn, `C=CCN1C[C@H](C(=O)N(CCCN(C)C)C(=O)NCC)C[C@@H]2c3cccc4[nH]cc(c34)C[C@H]21` [Cabergoline] (concentration: 25 µM) showed a mean cell size in the experiment on Jurkat [1] of 0.889 ± 0.02. The same molecule showed a cell count with Jurkat [2] of 0.234 ± 0.08.

For the molecule `C[C@]12CC[C@@H]3c4ccc(OC(=O)N(CCCl)CCCl)cc4CC[C@H]3[C@@H]1CC[C@@H]2OP(=O)(O)O` [Estramustine Phosphate·Na] (concentration: 25 µM), the mean cell size with Jurkat [1] was determined as 0.958 ± 0.045. The cell count with Jurkat [2] came out at 0.781 ± 0.051.

The molecule `O=C(O)CCCc1ccc(N(CCCl)CCCl)cc1` [Chlorambucil] (concentration: 250 nM) came in with a mean cell size with Jurkat [1] of 0.945 ± 0.019. The same molecule came in with a cell count with Jurkat [2] of 0.352 ± 0.089.

`CCCCCCC(=O)O[C@H]1CC[C@H]2[C@@H]3CCC4=CC(=O)CC[C@]4(C)[C@H]3CC[C@]12C` [Testosterone Enanthate] (concentration: 25 µM): in the experiment with Jurkat [1], the mean cell size was 0.954 ± 0.047. Further, the cell count in the experiment with Jurkat [2] was determined as 0.703 ± 0.12.

In the case of `CC(C)C[C@H](CN)CC(=O)O` [Pregabalin] (concentration: 25 µM), the mean cell size in the experiment with Jurkat [1] stood at 1.03 ± 0.02. The molecule further showed a cell count with Jurkat [2] of 0.592 ± 0.12.

As for `CCOC(=O)CC(SP(=S)(OC)OC)C(=O)OCC` (stereo not given) [Malathion] (concentration: 25 µM), in the experiment with Jurkat [1], the mean cell size came out at 0.916 ± 0.041. The molecule further came in with a cell count with Jurkat [2] of 1.06 ± 0.074.

Take `O=C1Nc2ccc(Cl)cc2C(c2ccccc2)=NC1O` (stereo not given) [Oxazepam] (concentration: 25 µM): the mean cell size with Jurkat [1] was 0.938 ± 0.029. Further, in the experiment with Jurkat [2], the cell count amounted to 0.645 ± 0.05.

(Values after the supplement of paper PMC4709259.)
